Source: PubChem BioAssay (Broad Institute)
Statin myotox sup: suppression of simvastatin myotoxicity. C2C12 myotubes + simvastatin, ATP luminescence, 48 h; scaled: DMSO 0, geranylgeraniol control 100. rescue of ATP level, % at 7.49 µM. 0.78% of 330,000 active. AID 602340;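 active = mean ATP rescue above about 67%, or every replicate alone reaching that limit, limit read from the data, passing the limit was not always enough; inconclusive = no clear call, values can overlap the other calls; inactive = mean under the limit and some replicate under it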;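 also: myotubes were challenged with 10 µM simvastatin during compound exposure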
esBAF inh: SWI/SNF esBAF complex inhibition. mouse ES cells, Bmi1-luciferase knock-in reporter, 24 h; 100% = twice the neutral-well signal. reporter increase, % at 12.5 µM. 2% of 350,000 active. AID 602393; in the data active = activation above about 40%; inconclusive = no clear call, values can overlap the other calls;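 also: 0% = median of the plate's neutral control wells and 100% = double that signal; a rise in the Bmi1 reporter signal indicates esBAF inhibition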
Wnt bcat act: activators of Wnt/beta-catenin signaling | Wnt/beta-catenin reporter cell assay, activator, plate reader | activation, % at 9.35 µM | 1.2% of 300,000 active; in the data active = activation above about 30%, passing the limit was not always enough; inconclusive = no clear call, values can overlap the other calls;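 also: 0% = neutral control wells and 100% = positive control wells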
EBV LMP1 NFkB: reduces LMP1-driven NF-kappaB luciferase signal; LMP1-induced NF-kappaB luciferase reporter cells, luminescence; inhibition, % at 12.5 µM; 0.69% of 350,000 active; AID 504558; in the data active = inhibition above about 41%; inconclusive = no clear call, values can overlap the other calls;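 also: 0% = neutral control wells and 100% = reference inhibitor control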
TRPM1 prom inh: reduces MITF-dependent TRPM1 promoter luciferase signal; SK-MEL-5 TRPM1 promoter luciferase, 24 h; inhibition, % at 12.5 µM; 0.83% of 330,000 active;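 active = mean inhibition across replicates of 60% or more, whatever share of single replicates reaches that level; inconclusive = some that reach 60%, reason not given; inactive = mean inhibition across replicates below 60%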
MITF TRPM1 HTS: increases MITF-driven TRPM1 promoter luciferase signal. SK-MEL-5 TRPM1-promoter luciferase, 24 h; % of positive control, neutral wells = 0. activation, % at 12.5 µM. 0.75% of 300,000 active. AID 588334;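 active = mean activation of at least 80% with every replicate also reaching 80%; inconclusive = mean reaches 80% but some replicate falls short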;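 also: 0% = neutral control wells and 100% = parthenolide positive control wells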
esBAF Ring1 qPCR: esBAF inhibition confirmed by Ring1 de-repression | AID 743176 | shares compounds with esBAF inh | fold change at 33 µM | mouse ESC E14, Ring1 mRNA RT-qPCR fold change | 550 tested, under 10 active;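 active = Ring1 gene expression raised more than 2-fold over untreated cells in both replicates at either tested dose; inconclusive = only one replicate above 2-fold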;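 also: Ring1 transcript normalised to actin housekeeping signal by TaqMan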
Fgf4 repress: represses Fgf4 in mouse ESCs, confirming esBAF inhibition | Fgf4 expression fold change at 33 µM | 4% of 550 active | mouse ESC E14, Fgf4 mRNA qPCR fold change; active compounds read low | shares compounds with esBAF inh;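 active = Fgf4 expression under 0.8 fold of control in both repeat measurements at one or both tested doses; inconclusive = under 0.8 fold in just a single repeat measurement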;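 also: Fgf4 transcript normalised to actin in duplex TaqMan qPCR; cells exposed to compound for 24 h before lysis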
Bmi1 derepress: confirmation of esBAF inhibitors: Bmi1 de-repression in mouse ESCs | AID 743180 | shares compounds with esBAF inh | 550 tested, under 10 active | fold change at 33 µM | mouse ESE14 ES cells, Bmi1 mRNA qPCR fold; active compounds read high;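 active = Bmi1 expression fold change above 6 at either tested concentration, seen in replicate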;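 also: higher fold means more Bmi1 de-repression and stronger esBAF inhibition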
A549 tox SP: cytotoxicity in A549 cells; shares compounds with esBAF inh; 550 tested, under 10 active; cell viability change % (negative = cytotoxic), % at 25 µM, hits read low; plate reader; call rule not given here
HepG2 tox SP: cytotoxicity in HepG2 cells. activity change, negative = inhibition, % at 25 µM. shares compounds with esBAF inh. plate reader; active compounds read low. 4% of 550 active. AID 743189; in the data active = activity change below about -50%
HEK293 tox SP: kills or reduces viability of HEK293 cells; AID 743190; HEK293 cytotoxicity, plate reader; shares compounds with esBAF inh; 3% of 550 active; activity change, negative = inhibition, % at 25 µM, hits read low; in the data active = activity change below about -38%, passing the limit was not always enough
The depositor's hits bear a star; ? = inconclusive; nt = no result shown. Compounds with a hit are over-represented: about 4% of the library has one in this group of screens.

SMILES	Statin myotox sup	esBAF inh	Wnt bcat act	EBV LMP1 NFkB	TRPM1 prom inh	MITF TRPM1 HTS	esBAF Ring1 qPCR	Fgf4 repress	Bmi1 derepress	A549 tox SP	HepG2 tox SP	HEK293 tox SP
Oc1[nH]c2ccccc2c1N=Nc1ccc(F)cc1	nt	nt	?	-75	-37	47	nt	nt	nt	nt	nt	nt
COc1ccc(OCC(=O)N2c3ccccc3CCc3ccccc32)cc1	nt	nt	nt	4	-5	10	nt	nt	nt	nt	nt	nt
O=C1NC(=S)S/C1=C/c1ccc(N2CCOCC2)o1	nt	nt	nt	7	-4	4	nt	nt	nt	nt	nt	nt
Cc1ccc2c(c1)c1ncnc(N3CCOCC3)c1n2C	-27	39	nt	-3	-12	14	nt	nt	nt	nt	nt	nt
COc1ccc(Cl)cc1C(=O)NNC(=O)c1cccs1	4	55*	0	-13	-37	38	1.3	0.96	1.4	-3	-35	-15
O=C(c1ccccc1)c1ccc2ccccc2c1	3	75*	5	-14	-56	61	1.1	0.85	1.6	-5	-2	-11
OC(c1ccccc1)c1nc(-c2ccc3c(c2)OCO3)cs1 (configuration not stated)	57	61*	-3	nt	nt	nt	0.99	0.84	1.3	-8	-8	-7
COc1cc2c(cc1OC)C(=Cc1ccc(N(C)C)cc1)C=C2	5	67*	-2	-7	-52	61	0.93	0.96	1.8	-7	-8	1
CSc1ccccc1NC(=O)c1ccc(N2CC3CC(C2)c2cccc(=O)n2C3)c(NC(=O)c2cccnc2)c1 (configuration not stated)	0	-3	-2	12	-1	1	nt	nt	nt	nt	nt	nt
Cc1ccc(C(=O)N2CCN(Cc3ccc4c(c3)OCO4)CC2)o1	2	-2	nt	8	3	-4	nt	nt	nt	nt	nt	nt
O=C(Nc1ccc2c(c1)C(=O)c1ccccc1-2)c1ccccc1	3	94*	-2	-11	-42	39	1.1	0.84	1.4	-5	-23	-11
O=C(c1ccccc1)c1cnc(-c2ccccc2)s1	nt	nt	12	-21	-36	39	nt	nt	nt	nt	nt	nt
O=C(O)c1ccc(O)c2ncccc12	13	71*	-2	nt	nt	nt	0.99	0.93	1.5	-13	-22	-23
CC(=O)N1CCN(C(=O)c2ccc3oc(CCCc4ccccc4)nc3c2)CC1	2	11	4	-4	-9	9	nt	nt	nt	nt	nt	nt
COc1cccc(OCc2cc(C(=O)N(C)Cc3nc4ccccc4[nH]3)no2)c1	-16	69*	25	-33	-60	66	1.3	?	1.7	-2	-23	-18
O=C(Nc1ccc(Cl)c(Cl)c1)c1ccncc1	4	65*	12	-6	-36	37	1.2	1	1.5	0	22	-8
CCC1(C)COC(c2ccc3c(c2)OCO3)OC1 (configuration not stated)	0	12	0	7	-6	10	nt	nt	nt	nt	nt	nt
C[C@H]1CN([C@@H](C)CO)C(=O)c2cccc(NS(=O)(=O)c3ccccc3)c2O[C@H]1CN(C)Cc1ccc(C(F)(F)F)cc1	-28	-1	nt	nt	nt	nt	nt	nt	nt	nt	nt	nt
Cc1cc(S(=O)(=O)N(Cc2ccc(C(C)(C)C)cc2)Cc2cccs2)ccc1-n1cnnn1	4	8	nt	-1	-2	8	nt	nt	nt	nt	nt	nt
O=C(CCc1nnc(CCc2c[nH]c3ccccc23)o1)NC1CCC1	9	66*	29	-8	-43	45	0.93	0.96	1.5	-1	-31	4
O=C(Cn1nnc2ccccc21)Nc1ccc([N+](=O)[O-])cc1	nt	nt	4	-14	9	-6	nt	nt	nt	nt	nt	nt
FC(F)Oc1ccccc1/C=N/Nc1nc2ccccc2o1	41	59*	17	-28	-74	nt	1.1	0.97	1.2	2	35	18
COc1ccc(C2CC2/C(=N/OC(=O)c2cccs2)c2ccccc2)cc1 (configuration not stated)	nt	68*	20	-16	-45	nt	1.2	1	1.6	-8	-21	-7
CC1CCc2sc(C(=O)NC3CCCCC3)cc2C1 (configuration not stated)	-1	75*	54*	-30	nt	nt	1.3	0.93	1.4	-6	-17	-9
O=C(Nc1cccc(F)c1)c1c(O)c2ccccc2[nH]c1=O	2	80*	9	-21	-47	nt	0.99	0.95	1.3	6	-17	-9
SMILES	Statin myotox sup	esBAF inh	Wnt bcat act	EBV LMP1 NFkB	TRPM1 prom inh	MITF TRPM1 HTS	esBAF Ring1 qPCR	Fgf4 repress	Bmi1 derepress	A549 tox SP	HepG2 tox SP	HEK293 tox SP
O=C(Nc1nccs1)C(=O)c1c[nH]c2ccccc12	-23	68*	59*	-88	-114	?	1.1	0.87	1.5	-9	-13	-9
COCCNC(=O)C[C@H]1C[C@H]2c3cc(NC(=O)Nc4ccc(OC)cc4)ccc3O[C@H]2[C@H](CO)O1	5	3	nt	nt	nt	nt	nt	nt	nt	nt	nt	nt
Cc1nnc(NC(=O)c2cc3ccccc3o2)s1	14	-7	11	0	-52	55	nt	nt	nt	nt	nt	nt
CCC(=O)Nc1ccc2c(c1)C(=O)N(C)C[C@H](OC)[C@H](C)CN(Cc1cccc(F)c1)[C@H](C)CO2	17	-15	nt	nt	nt	nt	nt	nt	nt	nt	nt	nt
C=CCNc1ccc(N2C(=O)CCCC2=O)cc1[N+](=O)[O-]	-4	-3	0	8	10	-10	nt	nt	nt	nt	nt	nt
COc1ccc(NC(=O)c2ccc3ccccc3c2OC)cc1	-16	75*	-1	-26	-65	nt	1.1	0.93	2.3	0	-33	-6
Cc1ccc(O)c(NC(=O)c2ccc3c(c2)C(=O)N(CC(C)C)C3=O)c1	-1	57*	20	0	-84	nt	1.2	0.94	1.2	-7	-30	-7
N#Cc1ccc(Nc2nc(-c3ccccc3)cs2)cc1	-18	74*	26	nt	nt	nt	1.6	0.81	2.4	7	-10	-9
Cc1nc(OCc2ccccc2)c2sc3nc4c(cc3c2n1)COC(C)(C)C4	5	1	?	-4	1	0	nt	nt	nt	nt	nt	nt
Cc1ccc(NC(=S)NCCc2ccc(S(N)(=O)=O)cc2)c(C)c1	nt	nt	20	-1	3	-4	nt	nt	nt	nt	nt	nt
CN(C)S(=O)(=O)c1cccc(C(=O)Nc2ccc(Cl)cn2)c1	6	63*	17	-10	-60	64	1.2	0.92	1.4	-1	-19	0
COc1cccc(NC(=O)C(=O)NCCC2CCCCN2S(=O)(=O)c2cccs2)c1 (configuration not stated)	9	60*	39*	-31	-94	96*	0.81	0.94	1.4	-5	27	-8
O=C(C[n+]1cccc(Br)c1)c1ccccc1	-4	-3	2	-2	10	-8	nt	nt	nt	nt	nt	nt
CC(C)N(C(=O)[C@H]1C[C@H](CC(=O)NCCc2ccccn2)C(=O)N2CCc3c([nH]c4cc(CCC(=O)N(C)C)ccc34)[C@]12C)C(C)C	3	1	-1	-6	3	-4	nt	nt	nt	nt	nt	nt
